From PubChem
BAZ2B block: blocks human BAZ2B; actives 4.4% (n = 360,000); Potency, µM (highest dose often 114 µM), inactives show at the highest dose activity change, negative = inhibition, hits mostly inhibitors; Q9UIF8; AlphaScreen BAZ2B-H3K14Ac peptide displacement; note: potency is the fitted concentration of half-maximal effect; % is set by controls: 0 for no effect and ±100 for the full control effect; nearly all actives have a fitted effect of over 60% in size
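In this displacement format the biotinylated H3(5-23) peptide acetylated at Lys14 serves as ligand at 50 nM, with BAZ2B at 50 nM in PBS pH 7.4 containing 0.01% Tween-20. Donor and acceptor beads are 10 ug/mL final.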
CtBP-E1A inh: CtBP/E1A binding inhibition | AlphaScreen GST-E1A/His-CtBP binding, 1536-well; hits give low values | activity change, % (no concentration beside the values) | actives 0.49% (n = 340,000) | AID 651724; in the data active = activity change below about -65%; inconclusive = mostly about -30% to -63%; note: % is set by controls: 0 for no effect and ±100 for the full control effect
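Protein mix (5X: 125 nM each GST-E1A, His-CtBP) was incubated with pinned compound 2 h at 37 deg C in dark, in 50 mM Tris pH 8.0 buffer with 300 mM NaCl. Glutathione donor and nickel acceptor beads followed; AlphaScreen signal read after 1 h.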
JMJD2A Tudor: blocks the human JMJD2A Tudor domain | AID 504339 | actives 4.4% (n = 390,000) | Potency, µM (series often up to 114 µM), for inactives: at the top dose activity change, negative = inhibition, most hits filed as inhibitors | O75164 | AlphaScreen JMJD2A-Tudor / H3K4me3 peptide binding; note: potency is the fitted concentration of half-maximal effect; % is set by controls: 0 for no effect and ±100 for the full control effect; nearly all actives have a fitted effect of over 50% in size
Six1-Eya2 blk: inhibitors of human Six1/Eya2 interaction; Q15475+O00167; activity change, % (test concentration not listed); actives 0.56% (n = 360,000); AlphaScreen GST-Six1/His-Eya2 binding, biochemical; hits give low values; in the data active = activity change below about -65%; inconclusive = mostly about -30% to -63%; note: % is set by controls: 0 for no effect and ±100 for the full control effect
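Compounds are tested against tagged Six1 and Eya2 proteins bridged by glutathione donor and nickel acceptor beads; after a one-hour incubation at 37 °C without light, AlphaScreen emission is recorded.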
HP1b chromo inh: blocks HP1-beta chromodomain binding to methylated histone tails | P83916 | AlphaScreen HP1-beta / biotin-H3K9me3 peptide binding | Potency, µM (doses to about 114 µM), without a hit: at the highest dose activity change, negative = inhibition, usual class: inhibitors | actives 0.56% (n = 390,000) | AID 540317; note: potency is the fitted concentration of half-maximal effect; nearly all actives have a fitted effect of over 70% in size
Target sequence (P83916 whole entry, looked up): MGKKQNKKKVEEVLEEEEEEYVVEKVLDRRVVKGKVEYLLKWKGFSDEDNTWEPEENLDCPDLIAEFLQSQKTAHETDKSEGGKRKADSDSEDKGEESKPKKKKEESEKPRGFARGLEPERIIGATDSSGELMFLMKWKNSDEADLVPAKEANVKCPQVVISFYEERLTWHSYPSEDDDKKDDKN
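AlphaScreen: HP1-beta (50 nM) preformed 30 min with biotin-H3(1-18)K9me3 peptide (50 nM) in PBS pH 7.4, 0.01% Tween-20. Compound added for 30 min at RT, then streptavidin donor/nickel chelate acceptor beads (10 ug/mL) for 30 min.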
G9a inh: inhibitors of human histone lysine methyltransferase G9a; Q96KQ7; G9a H3K9 monomethylation, AlphaScreen, 2 h; Potency, µM (series often up to 102 µM), without a hit: at the top dose activity, negative = inhibition, most hits filed as inhibitors; actives 8.8% (n = 350,000); AID 504332; note: potency is the fitted concentration of half-maximal effect; % is set by controls: 0 for no effect and ±100 for the full control effect; nearly all actives have a fitted effect of over 75% in size
Target sequence (Q96KQ7 913-1193 limits assumed): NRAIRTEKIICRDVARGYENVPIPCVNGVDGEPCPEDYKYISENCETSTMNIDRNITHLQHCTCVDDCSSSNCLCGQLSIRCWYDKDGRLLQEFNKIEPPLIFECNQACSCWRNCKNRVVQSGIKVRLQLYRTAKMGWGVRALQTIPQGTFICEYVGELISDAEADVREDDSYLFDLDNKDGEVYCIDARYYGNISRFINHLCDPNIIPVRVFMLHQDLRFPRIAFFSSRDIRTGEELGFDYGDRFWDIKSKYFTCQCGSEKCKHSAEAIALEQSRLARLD
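Methyltransferase reactions run at room temperature for 2 h (20 nM enzyme, 500 nM biotin-H3K9 peptide, 20 uM SAM) after a 15 min compound preincubation; product detected by AlphaScreen beads and anti-H3K9me1 antibody.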
Starred values were filed as active, the others as inactive; ? = inconclusive; / = no result given; [ ] = remark or other dose. Hits are enriched below; roughly 10% of the tested compounds scored in any of these assays. Unless noted, calls come from the whole dose curve; as a rule, active = well fitted inhibition curve with a large enough effect; inconclusive = small, poorly fitted or top-dose-only effect; inactive = no such curve, though single readings can be large or run the other way.

SMILES | BAZ2B block | CtBP-E1A inh | JMJD2A Tudor | Six1-Eya2 blk | HP1b chromo inh | G9a inh
COC(=O)c1c(C)nn(-c2ccc(F)cc2)c1-n1cccc1 | 6% | / | 18% | / | 57% | 16%[59 µM]
CCc1cccc(CC)c1NC(=S)NCCc1ccc(O)c(O)c1 | / | -14 | ? | -10 | -15% | ?
O=c1cc(CN2CCN(c3ccccc3)CC2)nc2scc(-c3ccccc3)n12 | ? | 1 | -33% | -11 | 4% | -44%
COc1ccc(NC(=O)CSc2nc3nc(C)c(Cc4ccc(C)cc4)c(C)n3n2)cc1OC | -3% | / | -17% | / | 5% | 3%[59 µM]
CCC(Oc1ccccc1)C(=O)NC1CCSC1=O (stereo not given) | -15% | 0 | -2% | 3 | 49% | 45µM*
Cc1c(NS(=O)(=O)c2ccc(C(C)(C)C)cc2)c(=O)n(-c2ccccc2)n1C | -1% | / | -12% | / | 24% | -34%[59 µM]
Cc1ccc(OCCCN2CCOCC2)cc1 | ? | -10 | 10µM* | 2 | ? | 40µM*
O=C(O)c1ccc(/C=N/NC(=O)c2cc(-c3ccc4c5c(cccc35)CC4)n[nH]2)cc1 | 50µM* | -18 | ? | ? | -14% | ?
C/C=C/c1ccc(OCCCCn2cncn2)c(OC)c1 | 32µM* | -3 | 7.1µM* | 2 | -59% | ?
COc1ccc(N2CCN(C(=O)c3ccc(Br)cc3)CC2)c([N+](=O)[O-])c1 | 25µM* | -26 | 79µM* | ? | ? | 45µM*
COc1ccc(Br)cc1CNC(=O)CCSCc1ccc(Cl)cc1 | -1% | / | -7% | / | 34% | -18%[59 µM]
CSc1nc(-c2ccco2)cc(C(F)(F)F)c1C#N | 13% | 9 | -2%[57.1 µM] | 6 | -7% | 25µM*
COc1ccc(CNC(=O)CCn2cccn2)cc1 | 5% | / | -3% | / | 35% | -5%[59 µM]
CCCCN(C(=O)c1cc(Cl)nc2ccccc12)c1c(N)n(Cc2ccccc2)c(=O)[nH]c1=O | -5% | 13 | -12% | 8 | 18% | 50µM*
CC(C)C(c1nnnn1C(C)(C)C)N1CCOCC1 (stereo not given) | 2% | 3 | 40µM* | 9 | 16% | 40µM*
CCC(Sc1ccc2nnc(-c3cccnc3)n2n1)C(=O)O (stereo not given) | -6% | -8 | -45% | 0 | 23% | 50µM*
Cc1oc(-c2cccc(Br)c2)nc1Cn1c(=O)cc(-c2ccccc2)c2c(C)nn(C)c21 | -5% | / | -4% | / | 52% | -2%[59 µM]
CC(=O)c1ccc(N2CCN(c3ccnc4cc(Cl)ccc34)CC2)cc1 | ? | 2 | -13% | 20 | 32% | 4%
COc1cccc(/C=N/NC(=O)CNC(=O)c2ccco2)c1O | 2% | ? | -16% | -84* | 33% | /
CCc1c(C)[nH]n(-c2nc(-c3ccccc3)cs2)c1=O | -3% | / | -18%[11.4 µM] | 3 | 0% | 50µM*
O=C(Oc1ccc2c(=O)c(Oc3ccc4ccccc4c3)coc2c1)c1cncc(Br)c1 | 9% | -2 | -9% | 0 | 29% | -12%[59 µM]
Cc1cc(C)c(/C=C/c2onc(C)c2S(=O)(=O)N2CCC(C(=O)NCCc3ccccc3)CC2)c(C)c1 | 3% | / | -14% | / | 22%[57 µM] | 7%[59 µM]
COc1cc(Cl)c(C)cc1NCC(=O)Nc1cccc(S(=O)(=O)N2CCCC2)c1 | ? | -25 | ? | -20 | -18% | 11µM*
CCN(c1ccccc1)S(=O)(=O)c1ccc(OC)c(NC(=O)c2ccco2)c1 | / | 1 | / | -28 | / | /
COc1cccc(-n2cc(C(=O)NCc3ccc(C)cc3)c3ccccc3c2=O)c1 | -3% | / | 4% | / | 60% | 12%[59 µM]
CC(=O)c1cccc(NC(=O)c2ccc3c(c2)c(C)c(C)n3Cc2ccc(Cl)cc2)c1 | -20% | / | ? | / | 16% | -5%[59 µM]
Cc1ccc(N2C(=O)CSC23C(=O)N(CC(=O)NC2CCCCC2)c2ccccc23)cc1C (stereo not given) | 4%[57.1 µM] | / | -7% | / | 9% | -6%[59 µM]
